# Paper PMC7862700, “An all-to-all approach to the identification of sequence-specific readers for epigenetic DNA modifications on cytosine”
# Assays:
# Experiment in all cases: DAPPL (digital affinity profiling via proximity ligation, sequencing); 10 mM Tris-HCl pH 7.5, 50 mM NaCl, 1 mM DTT, 4% glycerol, room temperature, 30 min; GST-TFs on glutathione beads, 16-mer random dsDNA library, 0.1% formaldehyde crosslink after washing; high values mean tight binding
# FLI1 = biological target: T1, FLI1 (Homo sapiens, UniProt Q01543 1-452); details: protein: recombinant; tags: N-terminal GST; dsDNA, one strand shown
# T1 sequence: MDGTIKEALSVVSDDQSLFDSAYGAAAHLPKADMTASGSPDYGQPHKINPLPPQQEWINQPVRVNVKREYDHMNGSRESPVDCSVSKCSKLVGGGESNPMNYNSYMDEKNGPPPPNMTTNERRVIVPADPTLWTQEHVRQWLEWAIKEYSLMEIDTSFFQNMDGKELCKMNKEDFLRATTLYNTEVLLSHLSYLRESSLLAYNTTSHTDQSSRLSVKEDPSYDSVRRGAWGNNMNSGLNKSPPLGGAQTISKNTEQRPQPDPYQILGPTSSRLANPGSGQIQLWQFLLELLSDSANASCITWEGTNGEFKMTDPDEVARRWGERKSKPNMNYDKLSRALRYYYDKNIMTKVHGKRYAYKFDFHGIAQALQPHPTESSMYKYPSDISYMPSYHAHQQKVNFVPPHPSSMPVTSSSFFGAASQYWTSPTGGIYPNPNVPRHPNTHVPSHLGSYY
# In short: (§1)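 A tag-only sample was pooled with DNA-barcoded human transcription factors that had been expressed in yeast as GST fusions and captured on glutathione beads. The pools were incubated for 30 min at room temperature with 200 nmole of a random double-stranded 16-mer DNA library in Tris/NaCl/DTT/glycerol buffer, then washed, crosslinked with 0.1% formaldehyde, proximity-ligated (BsaI/T4 ligase, 1 h, 37 °C), PCR-amplified and sequenced on an Illumina NextSeq500. Binding signal is each hexamer's read frequency for a factor divided by its frequency for the tag-only sample.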
# ELK1 = biological target: T2, ELK1 (Homo sapiens, UniProt P19419 1-428); details: protein: recombinant; tags: N-terminal GST; dsDNA, one strand shown
# T2 sequence: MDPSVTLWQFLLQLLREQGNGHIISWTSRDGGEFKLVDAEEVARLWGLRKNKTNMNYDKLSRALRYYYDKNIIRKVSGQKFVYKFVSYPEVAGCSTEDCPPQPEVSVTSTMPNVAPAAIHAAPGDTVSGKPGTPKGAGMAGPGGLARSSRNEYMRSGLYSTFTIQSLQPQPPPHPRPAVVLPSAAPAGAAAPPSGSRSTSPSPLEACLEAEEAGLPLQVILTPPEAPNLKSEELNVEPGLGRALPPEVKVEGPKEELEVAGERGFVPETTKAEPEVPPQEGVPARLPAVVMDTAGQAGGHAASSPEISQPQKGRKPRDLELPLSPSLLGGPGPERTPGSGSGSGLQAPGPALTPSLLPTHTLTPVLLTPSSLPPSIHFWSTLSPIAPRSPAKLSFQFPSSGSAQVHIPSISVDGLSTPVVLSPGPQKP
# In short: as §1
# GABPA = biological target: T3, GABPA (Homo sapiens, UniProt Q06546 1-454); details: protein: recombinant; tags: N-terminal GST; dsDNA, one strand shown
# T3 sequence: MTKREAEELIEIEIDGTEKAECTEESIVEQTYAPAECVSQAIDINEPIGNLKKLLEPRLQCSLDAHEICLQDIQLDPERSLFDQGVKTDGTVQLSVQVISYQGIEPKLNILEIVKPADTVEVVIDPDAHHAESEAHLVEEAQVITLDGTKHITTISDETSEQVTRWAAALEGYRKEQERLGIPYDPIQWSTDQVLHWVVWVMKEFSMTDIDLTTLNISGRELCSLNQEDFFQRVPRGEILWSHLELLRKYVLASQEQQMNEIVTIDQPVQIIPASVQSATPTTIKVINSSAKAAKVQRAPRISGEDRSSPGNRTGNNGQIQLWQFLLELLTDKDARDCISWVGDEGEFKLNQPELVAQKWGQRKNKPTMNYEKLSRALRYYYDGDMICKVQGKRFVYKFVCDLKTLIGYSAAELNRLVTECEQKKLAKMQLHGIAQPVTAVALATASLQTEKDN
# In short: as §1
# ERG = biological target: T4, ERG (Homo sapiens, UniProt P11308 1-479); details: protein: recombinant; tags: N-terminal GST; dsDNA, one strand shown
# T4 sequence: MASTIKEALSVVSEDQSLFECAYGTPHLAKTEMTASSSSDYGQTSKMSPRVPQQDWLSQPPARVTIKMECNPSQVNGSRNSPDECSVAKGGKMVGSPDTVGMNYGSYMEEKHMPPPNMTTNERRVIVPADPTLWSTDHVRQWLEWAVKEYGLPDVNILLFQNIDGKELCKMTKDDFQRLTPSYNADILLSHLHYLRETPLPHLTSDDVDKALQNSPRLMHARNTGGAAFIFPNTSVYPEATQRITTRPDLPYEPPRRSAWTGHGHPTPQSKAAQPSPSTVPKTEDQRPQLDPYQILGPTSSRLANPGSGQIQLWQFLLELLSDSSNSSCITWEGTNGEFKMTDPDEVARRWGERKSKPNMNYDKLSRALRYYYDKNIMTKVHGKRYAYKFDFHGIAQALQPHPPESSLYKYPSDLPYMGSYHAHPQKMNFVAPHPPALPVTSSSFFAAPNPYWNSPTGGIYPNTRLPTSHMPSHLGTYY
# In short: as §1
# ELF1 = ELF1 (Homo sapiens, UniProt P32519 1-619); details: protein: recombinant; tags: N-terminal GST; dsDNA, one strand shown
# Sequence of ELF1 (P32519 whole entry): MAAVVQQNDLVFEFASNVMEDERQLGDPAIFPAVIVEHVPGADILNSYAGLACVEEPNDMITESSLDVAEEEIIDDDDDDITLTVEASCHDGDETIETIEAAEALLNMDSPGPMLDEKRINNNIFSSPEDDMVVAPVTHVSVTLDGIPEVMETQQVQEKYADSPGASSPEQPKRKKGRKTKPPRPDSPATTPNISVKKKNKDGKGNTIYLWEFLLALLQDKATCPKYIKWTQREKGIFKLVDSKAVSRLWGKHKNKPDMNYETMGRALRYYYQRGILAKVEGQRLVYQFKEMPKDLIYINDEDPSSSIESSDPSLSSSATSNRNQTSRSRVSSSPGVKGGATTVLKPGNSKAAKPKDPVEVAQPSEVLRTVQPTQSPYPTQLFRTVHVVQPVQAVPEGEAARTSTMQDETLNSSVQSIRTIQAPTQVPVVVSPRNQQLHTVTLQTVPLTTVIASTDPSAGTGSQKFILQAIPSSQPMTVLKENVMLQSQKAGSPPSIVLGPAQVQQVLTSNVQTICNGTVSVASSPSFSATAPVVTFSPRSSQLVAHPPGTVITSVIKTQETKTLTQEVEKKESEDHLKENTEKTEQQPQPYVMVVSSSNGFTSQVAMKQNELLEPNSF
# In short: as §1
# EHF = biological target: T5, EHF (Homo sapiens, UniProt Q9NZC4 1-300); details: protein: recombinant; tags: N-terminal GST; dsDNA, one strand shown
# T5 sequence: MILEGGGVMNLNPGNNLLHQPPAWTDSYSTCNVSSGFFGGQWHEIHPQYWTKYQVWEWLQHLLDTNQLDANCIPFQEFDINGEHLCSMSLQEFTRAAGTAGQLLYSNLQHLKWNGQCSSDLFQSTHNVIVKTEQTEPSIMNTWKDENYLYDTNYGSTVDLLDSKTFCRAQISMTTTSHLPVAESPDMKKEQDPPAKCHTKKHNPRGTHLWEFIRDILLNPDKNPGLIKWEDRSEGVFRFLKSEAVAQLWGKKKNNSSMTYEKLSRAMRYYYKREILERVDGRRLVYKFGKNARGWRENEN
# In short: as §1
# SPI1 = SPI1 (Homo sapiens, UniProt P17947 1-270); details: protein: recombinant; tags: N-terminal GST; dsDNA, one strand shown
# In short: as §1
# SPIB = SPIB (Homo sapiens, UniProt Q01892 1-262); details: protein: recombinant; tags: N-terminal GST; dsDNA, one strand shown
# Sequence of SPIB (Q01892 whole entry): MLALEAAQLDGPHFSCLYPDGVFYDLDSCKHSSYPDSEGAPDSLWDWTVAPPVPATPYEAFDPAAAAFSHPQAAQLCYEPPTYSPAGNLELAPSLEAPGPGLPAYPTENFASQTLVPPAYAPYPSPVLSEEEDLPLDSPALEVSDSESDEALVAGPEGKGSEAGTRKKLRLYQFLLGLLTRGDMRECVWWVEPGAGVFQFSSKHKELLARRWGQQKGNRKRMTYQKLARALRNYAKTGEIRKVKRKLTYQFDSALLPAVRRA
# In short: as §1
# ELK3 = biological target: T6, ELK3 (Homo sapiens, UniProt P41970 1-407); details: protein: recombinant; tags: N-terminal GST; dsDNA, one strand shown
# T6 sequence: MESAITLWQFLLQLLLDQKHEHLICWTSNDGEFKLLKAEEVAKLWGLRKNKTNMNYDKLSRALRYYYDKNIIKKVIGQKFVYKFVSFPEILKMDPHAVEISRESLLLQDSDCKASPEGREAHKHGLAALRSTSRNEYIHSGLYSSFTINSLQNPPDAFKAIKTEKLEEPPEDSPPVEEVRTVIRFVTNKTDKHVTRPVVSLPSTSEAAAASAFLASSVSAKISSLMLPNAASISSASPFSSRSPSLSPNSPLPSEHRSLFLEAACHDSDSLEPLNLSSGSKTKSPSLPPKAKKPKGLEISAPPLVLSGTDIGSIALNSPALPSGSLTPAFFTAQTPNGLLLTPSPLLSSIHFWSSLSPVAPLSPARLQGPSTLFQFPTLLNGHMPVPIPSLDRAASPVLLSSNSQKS
# In short: as §1
# FEV = biological target: T7, FEV (Homo sapiens, UniProt Q99581 1-238); details: protein: recombinant; tags: N-terminal GST; dsDNA, one strand shown
# T7 sequence: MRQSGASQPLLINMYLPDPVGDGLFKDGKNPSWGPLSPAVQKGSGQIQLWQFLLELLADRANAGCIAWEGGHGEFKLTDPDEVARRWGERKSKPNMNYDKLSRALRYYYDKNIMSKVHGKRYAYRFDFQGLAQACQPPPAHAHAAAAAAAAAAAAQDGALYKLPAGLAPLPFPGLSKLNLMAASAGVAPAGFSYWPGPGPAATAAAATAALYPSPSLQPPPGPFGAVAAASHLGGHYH
# In short: as §1
# ETV5 = ETV5 (Homo sapiens, UniProt P41161 1-510); details: protein: recombinant; tags: N-terminal GST; dsDNA, one strand shown
# Sequence of ETV5 (P41161 whole entry): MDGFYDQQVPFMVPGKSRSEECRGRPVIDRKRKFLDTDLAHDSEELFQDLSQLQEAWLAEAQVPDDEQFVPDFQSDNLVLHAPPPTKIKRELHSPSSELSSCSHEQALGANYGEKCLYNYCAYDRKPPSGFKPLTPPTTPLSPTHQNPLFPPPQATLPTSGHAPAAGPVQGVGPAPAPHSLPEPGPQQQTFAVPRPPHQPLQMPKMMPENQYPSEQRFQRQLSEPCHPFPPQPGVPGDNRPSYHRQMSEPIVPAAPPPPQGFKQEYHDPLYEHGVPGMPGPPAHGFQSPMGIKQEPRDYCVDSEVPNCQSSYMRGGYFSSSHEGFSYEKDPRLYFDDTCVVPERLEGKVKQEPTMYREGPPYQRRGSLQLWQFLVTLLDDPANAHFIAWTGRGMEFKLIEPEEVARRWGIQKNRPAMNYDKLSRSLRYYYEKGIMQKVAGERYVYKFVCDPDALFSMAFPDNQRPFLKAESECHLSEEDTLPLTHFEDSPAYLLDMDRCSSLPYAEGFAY
# In short: as §1
# HSF1 = HSF1 (Homo sapiens, UniProt Q00613 1-529); details: protein: recombinant; tags: N-terminal GST; chain copies: 3; dsDNA, one strand shown
# Sequence of HSF1 (Q00613 whole entry): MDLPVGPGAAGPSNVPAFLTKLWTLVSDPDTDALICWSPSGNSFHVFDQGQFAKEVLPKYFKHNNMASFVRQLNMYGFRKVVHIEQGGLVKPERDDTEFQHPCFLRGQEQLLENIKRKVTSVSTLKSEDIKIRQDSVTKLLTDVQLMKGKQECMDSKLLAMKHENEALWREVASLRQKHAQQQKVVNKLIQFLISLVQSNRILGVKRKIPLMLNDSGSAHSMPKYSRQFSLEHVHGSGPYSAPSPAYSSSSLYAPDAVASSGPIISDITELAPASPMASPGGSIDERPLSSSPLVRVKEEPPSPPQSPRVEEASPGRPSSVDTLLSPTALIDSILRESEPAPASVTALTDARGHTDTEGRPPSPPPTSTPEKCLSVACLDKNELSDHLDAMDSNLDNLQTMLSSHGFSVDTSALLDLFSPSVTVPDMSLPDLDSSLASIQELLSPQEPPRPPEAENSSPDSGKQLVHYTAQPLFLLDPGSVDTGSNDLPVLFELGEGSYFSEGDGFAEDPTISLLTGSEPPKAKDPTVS
# In short: as §1
# SPIC = biological target: T8, SPIC (Homo sapiens, UniProt Q8N5J4 1-248); details: protein: recombinant; tags: N-terminal GST; dsDNA, one strand shown
# T8 sequence: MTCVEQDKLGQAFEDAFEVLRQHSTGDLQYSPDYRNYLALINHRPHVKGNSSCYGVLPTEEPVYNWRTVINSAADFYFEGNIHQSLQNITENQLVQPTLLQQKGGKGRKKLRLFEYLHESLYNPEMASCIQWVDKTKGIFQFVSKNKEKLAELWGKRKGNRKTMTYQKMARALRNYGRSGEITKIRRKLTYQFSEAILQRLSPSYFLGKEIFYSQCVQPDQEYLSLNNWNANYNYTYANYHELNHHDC
# In short: as §1
# ELF4 = ELF4 (Homo sapiens, UniProt Q99607 1-663); details: protein: recombinant; tags: N-terminal GST; dsDNA, one strand shown
# Sequence of ELF4 (Q99607 whole entry): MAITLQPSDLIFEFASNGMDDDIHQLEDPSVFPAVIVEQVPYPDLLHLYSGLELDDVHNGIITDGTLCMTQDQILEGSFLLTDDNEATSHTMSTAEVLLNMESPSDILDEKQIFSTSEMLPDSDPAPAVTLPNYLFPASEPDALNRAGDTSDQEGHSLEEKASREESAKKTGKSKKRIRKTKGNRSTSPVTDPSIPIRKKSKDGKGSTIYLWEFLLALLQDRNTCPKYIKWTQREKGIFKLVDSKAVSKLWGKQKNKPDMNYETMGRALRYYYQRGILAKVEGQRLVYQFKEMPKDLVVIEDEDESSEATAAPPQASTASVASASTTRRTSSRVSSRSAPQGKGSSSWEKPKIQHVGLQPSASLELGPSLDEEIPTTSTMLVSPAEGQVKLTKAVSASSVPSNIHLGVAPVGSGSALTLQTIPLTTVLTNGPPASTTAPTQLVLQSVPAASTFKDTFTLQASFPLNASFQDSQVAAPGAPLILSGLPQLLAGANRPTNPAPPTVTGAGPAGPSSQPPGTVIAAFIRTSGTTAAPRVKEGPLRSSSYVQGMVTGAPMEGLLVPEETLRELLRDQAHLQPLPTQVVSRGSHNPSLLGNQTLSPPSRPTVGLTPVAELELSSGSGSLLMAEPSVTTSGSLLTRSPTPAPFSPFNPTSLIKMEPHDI
# In short: as §1
# ELK4 = biological target: T9, ELK4 (Homo sapiens, UniProt P28324-2 1-405); details: protein: recombinant; tags: N-terminal GST; dsDNA, one strand shown
# T9 sequence: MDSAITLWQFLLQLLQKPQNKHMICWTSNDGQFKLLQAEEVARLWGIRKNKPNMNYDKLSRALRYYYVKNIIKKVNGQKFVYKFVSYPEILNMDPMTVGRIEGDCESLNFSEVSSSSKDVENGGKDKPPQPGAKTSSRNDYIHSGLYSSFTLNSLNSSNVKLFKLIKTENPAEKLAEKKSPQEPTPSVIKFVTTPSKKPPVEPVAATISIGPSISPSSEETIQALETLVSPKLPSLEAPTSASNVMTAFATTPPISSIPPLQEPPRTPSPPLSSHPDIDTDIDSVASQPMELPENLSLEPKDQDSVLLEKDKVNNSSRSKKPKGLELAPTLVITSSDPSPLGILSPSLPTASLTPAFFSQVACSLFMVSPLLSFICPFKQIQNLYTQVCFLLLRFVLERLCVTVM
# In short: as §1
# ETV2 = biological target: T10, ETV2 (Homo sapiens, UniProt O00321 1-342); details: protein: recombinant; tags: N-terminal GST; dsDNA, one strand shown
# T10 sequence: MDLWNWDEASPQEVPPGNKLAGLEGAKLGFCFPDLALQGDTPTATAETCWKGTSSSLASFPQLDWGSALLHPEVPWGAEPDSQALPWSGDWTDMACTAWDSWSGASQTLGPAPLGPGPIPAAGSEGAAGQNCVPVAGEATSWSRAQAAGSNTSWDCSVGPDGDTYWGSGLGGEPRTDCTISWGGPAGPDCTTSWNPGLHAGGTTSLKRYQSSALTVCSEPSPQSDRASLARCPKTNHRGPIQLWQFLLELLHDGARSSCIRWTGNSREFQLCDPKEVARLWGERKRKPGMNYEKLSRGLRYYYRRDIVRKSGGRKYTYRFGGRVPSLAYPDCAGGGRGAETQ
# In short: as §1
# ELF3 = biological target: T11, ELF3 (Homo sapiens, UniProt P78545 1-371); details: protein: recombinant; tags: N-terminal GST; dsDNA, one strand shown
# T11 sequence: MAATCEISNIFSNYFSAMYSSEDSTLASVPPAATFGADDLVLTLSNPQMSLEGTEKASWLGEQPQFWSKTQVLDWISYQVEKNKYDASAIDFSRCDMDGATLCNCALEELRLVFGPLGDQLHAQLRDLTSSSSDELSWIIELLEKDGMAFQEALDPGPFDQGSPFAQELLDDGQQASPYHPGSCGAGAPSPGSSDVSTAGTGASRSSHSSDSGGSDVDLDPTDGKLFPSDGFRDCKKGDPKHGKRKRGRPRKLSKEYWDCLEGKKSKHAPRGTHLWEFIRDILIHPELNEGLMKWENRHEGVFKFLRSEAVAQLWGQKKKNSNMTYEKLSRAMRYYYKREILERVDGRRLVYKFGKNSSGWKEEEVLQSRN
# In short: as §1
# CRX = CRX (Homo sapiens, UniProt O43186 1-299); details: protein: recombinant; tags: N-terminal GST; dsDNA, one strand shown
# Sequence of CRX (O43186 whole entry): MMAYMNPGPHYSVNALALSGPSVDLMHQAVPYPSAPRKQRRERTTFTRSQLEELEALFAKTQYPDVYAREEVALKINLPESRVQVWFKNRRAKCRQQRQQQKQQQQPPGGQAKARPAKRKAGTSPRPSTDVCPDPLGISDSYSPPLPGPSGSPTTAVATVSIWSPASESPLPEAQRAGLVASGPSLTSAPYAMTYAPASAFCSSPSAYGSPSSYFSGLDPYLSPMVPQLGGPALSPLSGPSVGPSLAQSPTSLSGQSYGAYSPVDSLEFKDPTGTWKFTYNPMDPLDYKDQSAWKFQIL
# In short: as §1
# ETV1 = ETV1 (Homo sapiens, UniProt P50549 1-477); details: protein: recombinant; tags: N-terminal GST; dsDNA, one strand shown
# Sequence of ETV1 (P50549 whole entry): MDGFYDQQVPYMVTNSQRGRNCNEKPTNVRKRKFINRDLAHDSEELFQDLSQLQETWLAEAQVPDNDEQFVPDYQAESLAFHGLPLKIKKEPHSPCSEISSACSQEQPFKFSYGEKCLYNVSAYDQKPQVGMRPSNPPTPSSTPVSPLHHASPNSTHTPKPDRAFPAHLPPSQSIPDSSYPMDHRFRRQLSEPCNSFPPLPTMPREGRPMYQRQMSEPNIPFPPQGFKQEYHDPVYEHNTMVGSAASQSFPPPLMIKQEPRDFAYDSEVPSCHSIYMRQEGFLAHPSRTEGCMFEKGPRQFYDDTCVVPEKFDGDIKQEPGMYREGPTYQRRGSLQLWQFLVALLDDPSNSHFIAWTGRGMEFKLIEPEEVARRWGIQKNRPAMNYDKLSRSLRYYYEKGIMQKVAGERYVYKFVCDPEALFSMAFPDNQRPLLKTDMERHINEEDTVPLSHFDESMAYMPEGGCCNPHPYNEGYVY
# In short: as §1
sequence,measurement,setting,value
ATGACG,binding signal,FLI1,"1.28 fold enrichment (6-mer frequency, TF over GST control)"
same,binding signal,ELK1,"1.44 fold enrichment (6-mer frequency, TF over GST control)"
same,binding signal,GABPA,"1.37 fold enrichment (6-mer frequency, TF over GST control)"
same,binding signal,ERG,"1.29 fold enrichment (6-mer frequency, TF over GST control)"
same,binding signal,ELF1,"1.34 fold enrichment (6-mer frequency, TF over GST control)"
same,binding signal,EHF,"1.21 fold enrichment (6-mer frequency, TF over GST control)"
same,binding signal,SPI1,"1.32 fold enrichment (6-mer frequency, TF over GST control)"
same,binding signal,SPIB,"1.43 fold enrichment (6-mer frequency, TF over GST control)"
same,binding signal,ELK3,"1.39 fold enrichment (6-mer frequency, TF over GST control)"
same,binding signal,FEV,"1.32 fold enrichment (6-mer frequency, TF over GST control)"
same,binding signal,ETV5,"1.4 fold enrichment (6-mer frequency, TF over GST control)"
same,binding signal,HSF1,"1.13 fold enrichment (6-mer frequency, TF over GST control)"
same,binding signal,SPIC,"1.18 fold enrichment (6-mer frequency, TF over GST control)"
same,binding signal,ELF4,"1.39 fold enrichment (6-mer frequency, TF over GST control)"
same,binding signal,ELK4,"1.47 fold enrichment (6-mer frequency, TF over GST control)"
same,binding signal,ETV2,"1.25 fold enrichment (6-mer frequency, TF over GST control)"
same,binding signal,ELF3,"1.3 fold enrichment (6-mer frequency, TF over GST control)"
same,binding signal,CRX,"1.11 fold enrichment (6-mer frequency, TF over GST control)"
same,binding signal,ETV1,"1.3 fold enrichment (6-mer frequency, TF over GST control)"
